Bioassay records deposited in PubChem by several laboratories.
sdo1 growth: growth rescue of sdo1-depleted yeast, primary screen, S. cerevisiae, bone marrow failure model. actives 0.21% (n = 140,000). AID 817, 2007. S. cerevisiae sdo1-depleted JHY4D growth rescue, OD600 30 h; hits give high values; pdr5 snq2 efflux-pump mutant strain. z-score at 10 µM;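 active means z-score above 3 at both the 24 hr and the 30 hr optical density reads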;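 further: z-score against mean and SD of all compound wells on the same plate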
sEH act: soluble epoxide hydrolase activators, primary screen, biochemical, human sEH; purified human sEH enzymatic activity, activator screen; activation, % at 2 µM; actives 0.04% (n = 91,000); AID 717, 2007; in the data active means activation above about 37%
Target sequence (P34913 whole entry, looked up): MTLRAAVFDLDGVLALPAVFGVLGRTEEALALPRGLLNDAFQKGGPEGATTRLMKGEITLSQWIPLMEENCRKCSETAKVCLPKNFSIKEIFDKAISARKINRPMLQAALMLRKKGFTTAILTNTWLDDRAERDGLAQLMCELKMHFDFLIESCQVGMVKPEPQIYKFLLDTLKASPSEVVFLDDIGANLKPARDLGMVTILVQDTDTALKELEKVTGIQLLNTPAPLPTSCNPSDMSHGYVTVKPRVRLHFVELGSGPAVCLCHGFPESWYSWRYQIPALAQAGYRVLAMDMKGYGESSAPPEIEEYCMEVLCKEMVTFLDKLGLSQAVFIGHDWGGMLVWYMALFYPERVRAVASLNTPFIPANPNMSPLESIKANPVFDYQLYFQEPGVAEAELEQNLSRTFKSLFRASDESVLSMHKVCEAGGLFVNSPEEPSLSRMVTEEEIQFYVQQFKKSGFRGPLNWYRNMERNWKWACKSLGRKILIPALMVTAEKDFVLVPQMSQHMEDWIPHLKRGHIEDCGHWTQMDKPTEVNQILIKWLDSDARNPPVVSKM
sEH inh: soluble epoxide hydrolase inhibitors, primary screen, biochemical, human sEH; inhibition, % at 2 µM; recombinant human sEH enzymatic activity assay; Bifunctional epoxide hydrolase 2 (Homo sapiens), P34913; actives 0.34% (n = 91,000); in the data active means inhibition above about 80%
Measles CPE: compounds protecting cells from measles virus cytopathic effect, primary screen, measles RdRp inhibitor project, single point, MLSMR library, absorbance; Measles virus-infected cells, CPE protection; protection (pct of control), % at 4 µM; actives 1.5% (n = 140,000); AID 841, 2007; in the data active means protection mostly above about 24%, no sharp cut-off; inactive means mostly below about 26%
The depositor's hits bear a star; . = no result given. Only some compounds are listed: those with a hit (about 1.9% of all), similar ones and a draw of the others.

SMILES	sdo1 growth	sEH act	sEH inh	Measles CPE
CCN(CC)c1ccc(/C=N/NC(=S)NCc2ccco2)cc1	-0.39	.	.	11
CCSc1nnc(CNc2ccc(F)cc2)n1CC1CCCO1 (configuration not stated)	-1.5	-15	14	46*
O=C(Nc1cccc(O)c1)c1cc2nc(-c3ccccc3)cc(-c3ccccc3)n2n1	0.95	.	.	6
COc1ccc(NC(=O)C(NC(=O)c2ccc(=O)[nH]c2)c2ccc(C)cc2)cc1 (configuration not stated)	0.26	.	.	33*
COc1ccc(N2C(=S)N(C(=O)c3ccccc3)C(=Nc3ccccc3)C2=Nc2ccccc2)cc1	.	-6	10	.
CN(C)c1ccc(N/C=C/C(=O)c2ccccc2)cc1	0.96	-5	4	8
CN(C)CCCC(=O)c1ccc2c(c1)OCO2	1	1	-3	35*
O=C(COC(=O)c1ccc(Br)o1)Nc1cccc(S(=O)(=O)N2CCCCCC2)c1	-0.58	6	-4	34*
O=C(N/N=C/c1cccc([N+](=O)[O-])c1)C1CC(=O)N(c2ccc(Cl)cc2)C1 (configuration not stated)	-1.2	-6	9	72*
CCCn1c(SCC(=O)N2CCN(c3ccccc3)CC2)nc2ccccc2c1=O	-1.4	13	-14	3
Cc1cc2ccc(C)c(C)c2nc1SCC(=O)c1cccs1	-1.3	-7	9	32*
CCOC(=O)N1CCC(NC(=O)c2cc(S(=O)(=O)N3CCC4(CC3)OCCO4)ccc2F)CC1	-0.19	.	.	2
CCC(=O)N1CCc2cc(S(=O)(=O)N3CCc4ccccc4C3)ccc21	-0.16	17	-16	28*
CC(NC(=O)CSc1nnc(-c2cccc(S(=O)(=O)N3CCCCC3)c2)o1)C12CC3CC(CC(C3)C1)C2 (configuration not stated)	-1.5	-93	93*	5
Nc1ccc(C(=O)OCC(=O)N2CCc3ccccc3C2)cc1[N+](=O)[O-]	-0.63	.	.	39
CCCCOC(=O)CCNc1n[nH]c(=O)[nH]c1=O	1.7	.	.	56*
O=C(CCSc1nnc(-c2ccncc2)o1)Nc1ccc(Cl)cc1	-3.4	.	.	26
O=C(NNc1ccc([N+](=O)[O-])cc1)C1CC1c1ccccc1 (configuration not stated)	0.2	.	.	23*
COC(=O)[C@@H](NC(=O)Nc1ccc(OC(F)(F)F)cc1)C(C)C	-0.45	-73	73	7
Cc1cc(C(=O)O)c(C)n1-c1ccccc1	0.47	-1	0	40*
O=C(CSc1nc2c(c(=O)n1-c1ccc(Br)cc1)SCC2)Nc1nccs1	-1.2	47*	-45	3
CCn1c(SCC(=O)Nc2nc3ccc(OC)cc3s2)nc2c1c(=O)n(C)c(=O)n2C	-1.4	.	.	27*
COc1cc(NC(=O)CSc2nnnn2-c2ccccc2)cc(OC)c1OC	-1.9	1	-5	104*
Cc1cccc(NC(=O)c2c(O)c3cccc4c3n(c2=O)CC4)c1	.	11	-11	.
O=C(Nc1ccccc1)Nc1cc(Cl)cc(Cl)c1	-1.9	-74	72	63*
SMILES	sdo1 growth	sEH act	sEH inh	Measles CPE
CCOc1ccc(/C=C/C(=O)Nc2ccc(N3CCOCC3)cc2)cc1	-0.99	-7	9	3
COc1ccc(-n2nnnc2-c2cnc3cc4c(cc3c2C)OCO4)cc1	-0.61	6	-3	53*
CCC1(C)CC(=O)N(c2ccc(C(=O)O)c(O)c2)C1=O (configuration not stated)	0.04	-24	25	36*
Cn1c(=O)c2c(nc(SCCN3CCCCC3)n2Cc2ccccc2)n(C)c1=O	0.84	.	.	76*
CCSc1nnc(NC(=O)COc2cccc3ccccc23)s1	-0.62	6	-4	8
Cc1cc[n+](CC(=O)Nc2cc(C(F)(F)F)ccc2Cl)cc1	0.6	3	-1	21
Nc1nc(CN2CCN(c3cccc(Cl)c3)CC2)nc(N2CCCc3ccccc32)n1	-1.9	-5	3	11
COc1ccc(C(=O)/C=C/Nc2ccc(S(=O)(=O)Nc3onc(C)c3C)cc2)cc1	0.03	.	.	43*
CNC(=O)/C=C/c1cccc(C(F)(F)F)c1	-0.47	.	.	53*
CCOC(=O)c1cnn(-c2ccccc2)c1-n1cccc1C(=O)C(=O)Nc1ccccc1C(F)(F)F	-1.1	4	-4	2
COc1ccc2cc3cc(C(=O)NCc4cccs4)oc3nc2c1	0	-2	4	5
Cc1c(C#N)c(N)nc2c3c(sc12)NC(=O)CC3c1ccccc1 (configuration not stated)	0.04	.	.	12
O=C1CCCN1CN1CCCCC1	1.3	.	.	17
O=C(NCc1nc2ccccc2[nH]1)c1cc2ccccc2oc1=O	0.9	-7	6	86*
CCOC(=O)C1=NNC(C(=O)c2ccc(C)cc2)C1c1ccc(OC)cc1 (configuration not stated)	-0.84	-10	9	9
Cc1cc(C)cc(OCC(=O)Nc2ccc(F)cc2)c1	-0.09	-6	5	9
CC(=O)NC(Cc1ccccc1)C(=O)N1CCN(C(=O)c2ccco2)CC1 (configuration not stated)	0.5	-15	16	36*
c1ccc(-c2nnc(CSc3nc4ccccc4[nH]3)o2)cc1	-0.37	.	.	33*
CSc1ccc(S(=O)(=O)Nc2ccc3c(c2)OCCO3)cc1	-0.6	.	.	42*
CCC12OC(=N)C(C#N)(C1C)C(C#N)(C#N)C(c1ccccc1)O2 (configuration not stated)	0.91	.	.	8
CCCNC(=O)Nc1ccc2c(c1)N(C)C(=O)c1ccccc1S2	0.42	-60	61	60*
CCOC(=O)c1cnc2ccc(OCC)cc2c1N(C)Cc1ccccc1	-0.52	.	.	16
COc1cc(OC)cc(C(=O)NN2CCCCC2)c1	0.11	24	-24	1
Cc1ccc(OCC(=O)Nc2cccc(S(=O)(=O)N3CCCCC3)c2)c([N+](=O)[O-])n1	1.2	.	.	29*
CN(C)c1nc(SCCOC(=O)COc2ccc(Cl)cc2Cl)nc(N(C)C)n1	0.62	0	-2	105*
SMILES	sdo1 growth	sEH act	sEH inh	Measles CPE
O=C1CC(NC23CC4CC(CC(C4)C2)C3)C(=O)N1c1ccc2c(c1)OCO2 (configuration not stated)	1.6	1	-4	32*
COCc1nc2sc3c(c2c(=O)[nH]1)CCCC3	0.23	.	.	1
N#Cc1c2n(c(=O)[nH]c1=O)CCCCC2	0.48	-10	6	6
O=C(NN=C1CCCCCCCCCCC1)c1ccccc1F	1.4	.	.	50*
CCOc1ccc2c(c1)n([O-])c1c([n+]2=O)CCCC1	1.4	.	.	6
O=C(NCC(=O)N(c1cnc2ccccc2c1)C(C(=O)NC1CCCC1)c1ccncc1)c1ccco1 (configuration not stated)	0.96	9	-8	10
